Assay results as given in the supplement of paper PMC3414501.
Where a name gives a salt, the structure may show the parent alone.

The molecules below were run on S. cerevisiae SK1 pCDA2-eGFP (USY613), sporulating (assay: CDA2-GFP sporulation assay sensitivity score (z-score vs DMSO controls); higher = stronger inhibition of sporulation, active = hit call of the paper).
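Further: active if sensitivity score above 5.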

Structure (SMILES) | CDA2-GFP sporulation assay sensitivity score
CNS(=O)(=O)Cc1ccc2[nH]cc(CCN(C)C)c2c1 [Sumatriptan succinate] (stock concentration (mM, diluted 1:100): 7.2) | -0.43 (inactive)
CC(=O)[C@@]1(O)CC[C@H]2[C@@H]3C[C@H](C)C4=CC(=O)CC[C@]4(C)[C@H]3CC[C@@]21C [Medroxyprogesterone] (stock concentration (mM, diluted 1:100): 10) | -0.44 (inactive)
C[C@@H](c1ncncc1F)[C@](O)(Cn1cncn1)c1ccc(F)cc1F [Voriconazole] (stock concentration (mM, diluted 1:100): 9.9) | -0.46 (inactive)
C=CC[C@@H]1/C=C(\C)C[C@H](C)C[C@H](OC)[C@H]2O[C@@](O)(C(=O)C(=O)N3CCCC[C@H]3C(=O)O[C@H](/C(C)=C/[C@@H]3CC[C@@H](O)[C@H](OC)C3)[C@H](C)[C@@H](O)CC1=O)[C@H](C)C[C@@H]2OC [Tacrolimus] (stock concentration (mM, diluted 1:100): 10) | 0.75 (inactive)
CCOC(=O)OC(C)OC1=C(C(=O)Nc2ccccn2)N(C)S(=O)(=O)c2ccccc21 (stereo unspecified) [Ampiroxicam] (stock concentration (mM, diluted 1:100): 10) | 3.3 (inactive)
CN(C)CCCSc1ccccc1NC(=O)/C=C/c1ccccc1 [Cinanserin] (stock concentration (mM, diluted 1:100): 10) | 1.28 (inactive)
CC[C@@H]1C(=O)OC[C@@H]1Cc1cncn1C [Pilocarpine hydrochloride] (stock concentration (mM, diluted 1:100): 10) | 1.83 (inactive)
Nc1ncnc2c1ncn2[C@@H]1O[C@H](CO)C[C@@H]1O [3-Deoxydenosine] (stock concentration (mM, diluted 1:100): 10) | 19.9 (active)
CN1CCN(c2c(F)cc3c(=O)c(C(=O)O)cn4c3c2SCC4)CC1 [Rufloxacin hydrochloride] (stock concentration (mM, diluted 1:100): 10) | -0.17 (inactive)
CC[C@H](C)C(=O)O[C@H]1C[C@H](O)C=C2C=C[C@H](C)[C@H](CC[C@@H](O)C[C@@H](O)CC(=O)O)[C@H]21 [Pravastatin sodium] (stock concentration (mM, diluted 1:100): 9.5) | -1.3 (inactive)
Cn1nnc2c(C(N)=O)ncn2c1=O [Temozolomide] (stock concentration (mM, diluted 1:100): 10) | -0.1 (inactive)
Cc1nc2n(c(=O)c1CCN1CCC(c3noc4cc(F)ccc34)CC1)CCCC2 [Risperidone] (stock concentration (mM, diluted 1:100): 10) | -0.4 (inactive)
C[N+]1(C)CCC(OC(=O)C(O)(c2ccccc2)C2CCCC2)C1 (stereo unspecified) [Glycopyrrolate] (stock concentration (mM, diluted 1:100): 10) | 1.55 (inactive)
NNCCc1ccccc1 [Phenelzine sulfate salt] (stock concentration (mM, diluted 1:100): 10) | 1.83 (inactive)
CN1[C@@H](CC(=O)c2ccccc2)CCC[C@H]1C[C@H](O)c1ccccc1 [Lobeline hydrochloride] (stock concentration (mM, diluted 1:100): 10) | 2.99 (inactive)
CC(=O)O[C@H]1C[C@@H]2CC[C@@H]3[C@H](CC[C@@]4(C)[C@H]3C[C@H]([N+]3(C)CCCCC3)[C@@H]4OC(C)=O)[C@@]2(C)C[C@@H]1N1CCCCC1 [Vecuronium bromide] (stock concentration (mM, diluted 1:100): 10) | 1.32 (inactive)
Cc1ccsc1C(=CCCN1CCC[C@@H](C(=O)O)C1)c1sccc1C [Tiagabine hydrochloride] (stock concentration (mM, diluted 1:100): 9.1) | 2.44 (inactive)
CNCC[C@H](Oc1cccc2ccccc12)c1cccs1 [Duloxetine hydrochloride] (stock concentration (mM, diluted 1:100): 8.9) | 16.3 (active)

Structure (SMILES) | CDA2-GFP sporulation assay sensitivity score
O=C(CCNNC(=O)c1ccncc1)NCc1ccccc1 [Nialamide] (stock concentration (mM, diluted 1:100): 10) | 1.74 (inactive)
CN1CC(=O)N2[C@H](c3ccc4c(c3)OCO4)c3[nH]c4ccccc4c3C[C@@H]2C1=O [Tadalafil] (stock concentration (mM, diluted 1:100): 10) | -4.01 (inactive)
CS(=O)(=O)c1ccc(-c2cc(Br)sc2-c2ccc(F)cc2)cc1 (stock concentration (mM, diluted 1:100): 10) | 12.1 (inactive)
O=C(O)CCc1nc(-c2ccccc2)c(-c2ccccc2)o1 [Oxaprozin] (stock concentration (mM, diluted 1:100): 10) | -0.84 (inactive)
CCN(CC)CC1CCCCN1CC(=O)N1c2ccccc2C(=O)Nc2cccnc21 (stereo unspecified) [Otenzepad] (stock concentration (mM, diluted 1:100): 10) | 0.65 (inactive)
CCOC(=O)c1ccc(OC(=O)CCCCCNC(=N)N)cc1 [Gabexate mesylate] (stock concentration (mM, diluted 1:100): 7.7) | 2.43 (inactive)
COC(=O)C1=C(C)NC(C)=C(C(=O)OC)C1c1ccccc1[N+](=O)[O-] [Nifedipine] (stock concentration (mM, diluted 1:100): 10.7) | 3.14 (inactive)
COc1cc(C)c(Cc2cnc(N)nc2N)cc1OC [Ormetoprim] (stock concentration (mM, diluted 1:100): 10) | 0.05 (inactive)
Nc1nc2ccc(OC(F)(F)F)cc2s1 [Riluzole] (stock concentration (mM, diluted 1:100): 9.9) | 16.9 (active)
CNCCCC12CCC(c3ccccc31)c1ccccc12 [Maprotilline hydrochloride] (stock concentration (mM, diluted 1:100): 10) | 0.21 (inactive)
Cc1ccnc2c1NC(=O)c1cccnc1N2C1CC1 [Viramune] (stock concentration (mM, diluted 1:100): 10) | -3.55 (inactive)
COc1nc(C)nc(Cl)c1NC1=NCCN1 [Moxonidine hydrochloride] (stock concentration (mM, diluted 1:100): 9.2) | 0.6 (inactive)
CCCc1nc(C)c2c(=O)nc(-c3cc(S(=O)(=O)N4CCN(CC)CC4)ccc3OCC)[nH]n12 [Vardenafil citrate] (stock concentration (mM, diluted 1:100): 7.2) | 4.72 (inactive)
CN1[C@@H]2CC[C@H]1C[C@@H](OC(=O)c1c[nH]c3ccccc13)C2 [Tropisetron hydrochloride] (stock concentration (mM, diluted 1:100): 7.7) | 1.1 (inactive)
COc1cc(C(=O)NC2CCCNC2)cc(OC)c1OC (stereo unspecified) [Troxipide] (stock concentration (mM, diluted 1:100): 10.1) | -0.11 (inactive)
CC(C)(C)NC(=O)[C@@H]1CN(Cc2cccnc2)CCN1C[C@@H](O)C[C@@H](Cc1ccccc1)C(=O)N[C@H]1c2ccccc2C[C@H]1O [Indinavir sulphate] (stock concentration (mM, diluted 1:100): 8.6) | -1.29 (inactive)
CC(=O)SCC(Cc1ccccc1)C(=O)NCC(=O)OCc1ccccc1 (stereo unspecified) [Acetorphan] (stock concentration (mM, diluted 1:100): 10) | 0.9 (inactive)
O=C1C(c2c(O)[nH]c3ccccc23)=Nc2ccccc21 [Indarubicin] (stock concentration (mM, diluted 1:100): 10) | 9.61 (inactive)
